# Measurements from PubChem BioAssay (NCI).
# About 83,000 compounds went through this panel and 20% of them were active in at least one assay; those are over-represented in the sample as a whole.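 Each cell line was grown in a 96-well plate and treated with one concentration of compound for 48 hours. Values below 10 were considered active.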 Calls of active or inactive are those of the source.
# Tested on: HL-60(TB) leukemia
# Experiment: NCI-60 one-dose screen, 48 h (100 = growth as untreated, 0 = no growth, -100 = all killed)
# Details: 10 µM unless noted
row,Structure (SMILES),growth
1,COc1ccc(C2(Cl)c3ccccc3N(c3ccccc3)c3ccccc32)cc1,-22.3% (active)
2,CN(C)CCOc1ccc(-c2nc3sccn3c2-c2ccnc(S(C)(=O)=O)n2)cc1,97.1% (inactive)
3,CCc1ccccc1-n1[nH]c(C)c(C=N)c1=O,98.3% (inactive)
4,C=Cc1cnc(Nc2ccc(OC)cc2)nc1NCCCNC(=O)C1CCC1,14.6% (inactive)
5,CCOC(=O)C1(C(=O)OCC)N=C(c2ccccc2)C=C1c1ccccc1,87.2% (inactive)
6,Cc1cc(N2CCCCC2)nc(N(CCNc2ccnc3cc(Cl)ccc23)Cc2ccccn2)n1,41.6% (inactive)
7,Cc1c(O)cc(-c2cnc(N/N=C\c3ccc(Cl)cc3)s2)c(O)c1C,-3.05% (active)
8,COc1ccc(C(=O)/C=C/c2cc(C(=O)c3cc(OC)c(OC)c(OC)c3)ccc2OC)cc1,75.3% (inactive)
9,CC1(C)CC2=C3C=C[C@@H]4[C@@]5(C)CC[C@H](O)C(C)(C)[C@@H]5CC[C@@]4(C)[C@]3(C)CC[C@@]2(C(=O)O)CC1=O,39% (inactive)
10,O=c1[nH]c(Cl)nc2c1cnn2-c1ccccc1,-2.45% (active)
11,O=C(Nc1nc2ccccc2s1)Nc1ccc([N+](=O)[O-])cc1Cl,78.8% (inactive)
12,Oc1c(N=Nc2nn[nH]n2)ccc2ccccc12,98.2% (inactive)
13,COc1cc(Nc2cc(C)nc(N3CCN(c4ccnc5cc(Cl)ccc45)CC3)n2)cc(OC)c1,-6.44% (active)
14,CNc1ccc(N)cc1,109% (inactive)
15,Clc1ccc(Nc2ccnc(NCCNc3ccnc4cc(Cl)ccc34)n2)cc1,-71% (active)
16,CCC(O)CC(CC)CO (centres undefined),94.2% (inactive)
17,CCCCC1=C(P(=O)(O)O)N[C@H](C(=O)O)CS1,103% (inactive)
18,CCN(CC)C(=O)C[N+](C)(C)CCOC(c1ccccc1)c1ccccc1,97.5% (inactive)
19,Cn1cc(-c2ccc3occ(-c4cccc(-c5ccncc5)c4)c3n2)cn1,2.9% (active)
20,COc1ccc(-c2nc(SCC(=O)Nc3nc4ccc(C)cc4s3)[nH]c(=O)c2C#N)cc1OC,105% (inactive)

row,Structure (SMILES),growth
1,FC(F)(F)c1nn[nH]n1,102% (inactive)
2,COc1ccc(C2CC(n3ccnc3)c3cc(OC)c(OC)c(OC)c32)cc1O (centres undefined),83.6% (inactive)
3,COc1ccc(/C=C/C(=O)OCC(=O)NNC(=O)c2ccccc2)cc1OC,72.2% (inactive)
4,CN(C)CCCCC(C(=O)CBr)(c1ccccc1)c1ccccc1,-36.1% (active)
5,C[C@@H]1CC[C@@H]2[C@@H]1[C@H](OC(=O)/C=C/c1ccccc1)[C@]1(c3ccccc3)C[C@@H](NC(=O)CO)[C@@]2(C)O1,97.7% (inactive)
6,N=c1ccn2c(n1)OC1C(O)C(CO)OC12 (centres undefined),106% (inactive)
7,C=C1CCC2C(C)(CO)C(O)CCC2(C)C1C/C=C1/C(=O)OCC1Oc1ccccc1C (centres undefined),57.4% (inactive)
8,CC(NC(=O)c1ccccc1)C(=O)Nc1ccccc1 (centres undefined),107% (inactive)
9,Cc1nc2sc(C(=O)Nc3cccc(Cl)c3C)c(N)c2cc1C(=O)/C=C/c1ccccc1,2.75% (active)
10,CCN(CC)CCNCC(O)Cc1ccc(OC)cc1 (centres undefined),59.1% (inactive)
11,CCCCCCCCCCCCCC1=NCC[N+]1(CCO)Cc1ccccc1 (centres undefined),-63.8% (active)
12,CNC(=O)c1cc(Oc2ccc3nc(NC(=O)Nc4ccc(N5CCC(N(C)C)CC5)cc4)sc3c2)ccn1,77.1% (inactive)
13,C=C1c2c(Cl)ccc(O)c2C(O)=C2C(=O)[C@]3(O)C(O)=C(C(N)=O)C(=O)[C@@H](N(C)C)[C@@H]3[C@@H](O)[C@H]12,-24.8% (active)
14,COc1ccc(C2CC(c3ccccc3)=NN2c2nc(C)c(C(C)=O)s2)cc1 (centres undefined),101% (inactive)
15,O=C(CN1CCCCCC1)Nc1nc2ccc(NCc3ccc(Cl)cc3)cc2s1,95.9% (inactive)
16,Cc1cccc2c1NC(=O)[C@@]21[C@H](C(=O)c2ccccc2)[C@]2(C(=O)Nc3ccccc32)[C@H]2CCCN21,14.6% [100 µM] (inactive)
17,C1=NCCc2ccccc21,116% (inactive)
18,COc1cc(C2CC(c3ccc(Cl)cc3)=NN2C=O)ccc1Oc1ccnc2cc(Cl)ccc12 (centres undefined),85.9% (inactive)
19,CN(C)c1ccc(-c2ccc(-c3ccc(C(=N)N)cc3)s2)cc1,14.4% (inactive)
